{
  "source": "ChEMBL document CHEMBL1961873",
  "about": "“Compounds: GSK PKIS; Assays: Nanosyn kinase panel” (2012)",
  "key": {"[1]": {"target": "T1, Inhibitor of nuclear factor kappa-B kinase subunit epsilon (Homo sapiens) (UniProt Q14164)", "T1 sequence (whole entry)": "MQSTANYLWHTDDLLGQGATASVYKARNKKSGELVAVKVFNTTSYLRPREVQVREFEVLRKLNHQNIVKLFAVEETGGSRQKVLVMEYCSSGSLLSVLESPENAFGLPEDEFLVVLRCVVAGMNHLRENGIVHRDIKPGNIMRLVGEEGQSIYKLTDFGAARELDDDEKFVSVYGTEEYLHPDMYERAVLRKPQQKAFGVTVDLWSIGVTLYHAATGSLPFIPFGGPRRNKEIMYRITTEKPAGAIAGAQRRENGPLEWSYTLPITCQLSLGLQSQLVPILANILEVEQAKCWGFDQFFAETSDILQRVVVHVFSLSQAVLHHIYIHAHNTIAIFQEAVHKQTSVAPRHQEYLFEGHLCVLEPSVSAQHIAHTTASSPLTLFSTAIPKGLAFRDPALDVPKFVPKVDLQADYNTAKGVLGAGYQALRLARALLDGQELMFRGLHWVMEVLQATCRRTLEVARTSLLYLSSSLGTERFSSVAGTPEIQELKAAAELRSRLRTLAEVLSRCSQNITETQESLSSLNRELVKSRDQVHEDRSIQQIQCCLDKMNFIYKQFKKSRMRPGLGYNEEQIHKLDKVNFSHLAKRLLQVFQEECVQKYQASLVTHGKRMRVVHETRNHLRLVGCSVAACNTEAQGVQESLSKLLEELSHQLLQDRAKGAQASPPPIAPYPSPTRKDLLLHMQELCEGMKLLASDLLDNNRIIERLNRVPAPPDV", "settings": "at 1 µM"}, "[2]": {"target": "T2, Serine/threonine-protein kinase Nek1 (Homo sapiens) (UniProt Q96PY6)", "T2 sequence (whole entry)": "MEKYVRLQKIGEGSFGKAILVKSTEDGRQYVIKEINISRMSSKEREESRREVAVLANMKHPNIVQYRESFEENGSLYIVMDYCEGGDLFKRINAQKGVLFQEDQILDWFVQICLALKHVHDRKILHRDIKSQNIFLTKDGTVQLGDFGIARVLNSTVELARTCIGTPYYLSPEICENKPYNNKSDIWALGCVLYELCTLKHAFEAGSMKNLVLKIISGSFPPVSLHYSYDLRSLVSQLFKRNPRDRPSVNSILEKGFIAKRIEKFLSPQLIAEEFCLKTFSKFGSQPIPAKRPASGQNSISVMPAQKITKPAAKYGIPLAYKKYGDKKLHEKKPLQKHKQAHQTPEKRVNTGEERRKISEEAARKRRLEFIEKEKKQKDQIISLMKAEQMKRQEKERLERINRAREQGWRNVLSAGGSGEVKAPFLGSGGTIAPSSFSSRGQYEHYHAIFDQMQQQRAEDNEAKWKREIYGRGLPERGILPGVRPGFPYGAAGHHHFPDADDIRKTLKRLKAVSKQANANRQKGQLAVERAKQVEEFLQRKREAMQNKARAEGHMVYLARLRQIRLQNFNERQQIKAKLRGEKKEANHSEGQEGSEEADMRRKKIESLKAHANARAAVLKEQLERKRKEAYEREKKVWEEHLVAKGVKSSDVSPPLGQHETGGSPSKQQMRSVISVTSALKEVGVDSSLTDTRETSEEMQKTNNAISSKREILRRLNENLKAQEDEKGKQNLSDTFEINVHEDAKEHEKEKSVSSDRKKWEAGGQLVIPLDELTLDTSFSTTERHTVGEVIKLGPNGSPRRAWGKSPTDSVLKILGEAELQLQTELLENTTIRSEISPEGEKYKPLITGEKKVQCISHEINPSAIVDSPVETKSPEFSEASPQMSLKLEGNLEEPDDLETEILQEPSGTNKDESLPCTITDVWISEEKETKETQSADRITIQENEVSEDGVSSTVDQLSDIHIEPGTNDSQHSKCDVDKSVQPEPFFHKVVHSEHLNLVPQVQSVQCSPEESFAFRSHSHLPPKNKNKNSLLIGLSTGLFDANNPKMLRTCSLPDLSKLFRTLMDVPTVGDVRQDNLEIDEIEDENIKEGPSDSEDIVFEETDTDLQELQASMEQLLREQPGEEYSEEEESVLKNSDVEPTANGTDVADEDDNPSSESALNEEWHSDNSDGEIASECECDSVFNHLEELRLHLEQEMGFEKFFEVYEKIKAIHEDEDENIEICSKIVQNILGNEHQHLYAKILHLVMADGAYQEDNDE", "settings": "at 0.1 µM"}, "[3]": {"target": "T2, Serine/threonine-protein kinase Nek1 (Homo sapiens)", "settings": "at 1 µM"}, "[4]": {"target": "T3, Serine/threonine-protein kinase Nek2 (Homo sapiens) (UniProt P51955)", "T3 sequence (whole entry)": "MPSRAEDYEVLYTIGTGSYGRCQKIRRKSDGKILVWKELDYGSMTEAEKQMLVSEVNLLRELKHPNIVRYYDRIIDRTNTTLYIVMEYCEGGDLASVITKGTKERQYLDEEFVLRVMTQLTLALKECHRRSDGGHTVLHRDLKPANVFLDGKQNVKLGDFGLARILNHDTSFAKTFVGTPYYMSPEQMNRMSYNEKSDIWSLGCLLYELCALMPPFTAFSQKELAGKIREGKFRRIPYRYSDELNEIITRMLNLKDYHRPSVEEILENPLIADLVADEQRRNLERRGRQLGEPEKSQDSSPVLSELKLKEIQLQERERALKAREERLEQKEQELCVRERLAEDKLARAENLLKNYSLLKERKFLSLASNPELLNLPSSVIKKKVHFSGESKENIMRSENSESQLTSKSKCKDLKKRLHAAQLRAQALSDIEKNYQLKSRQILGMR", "settings": "at 0.1 µM"}, "[5]": {"target": "T3, Serine/threonine-protein kinase Nek2 (Homo sapiens)", "settings": "at 1 µM"}, "[6]": {"target": "Serine/threonine-protein kinase Nek6 (Homo sapiens) (UniProt Q9HC98)", "sequence (Q9HC98 whole entry)": "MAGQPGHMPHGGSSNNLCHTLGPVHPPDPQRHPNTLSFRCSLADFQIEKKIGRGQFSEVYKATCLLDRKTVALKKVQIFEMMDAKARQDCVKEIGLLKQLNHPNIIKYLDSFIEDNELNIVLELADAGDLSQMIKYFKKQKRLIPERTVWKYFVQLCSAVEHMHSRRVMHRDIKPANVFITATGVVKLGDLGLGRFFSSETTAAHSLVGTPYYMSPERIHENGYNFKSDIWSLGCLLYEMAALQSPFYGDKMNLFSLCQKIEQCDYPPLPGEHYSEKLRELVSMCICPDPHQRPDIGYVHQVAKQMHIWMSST", "settings": "at 0.1 µM"}, "[7]": {"target": "Serine/threonine-protein kinase Nek6 (Homo sapiens) (UniProt Q9HC98)", "settings": "at 1 µM"}, "[8]": {"target": "Serine/threonine-protein kinase Nek7 (Homo sapiens) (UniProt Q8TDX7)", "sequence (Q8TDX7 whole entry, looked up)": "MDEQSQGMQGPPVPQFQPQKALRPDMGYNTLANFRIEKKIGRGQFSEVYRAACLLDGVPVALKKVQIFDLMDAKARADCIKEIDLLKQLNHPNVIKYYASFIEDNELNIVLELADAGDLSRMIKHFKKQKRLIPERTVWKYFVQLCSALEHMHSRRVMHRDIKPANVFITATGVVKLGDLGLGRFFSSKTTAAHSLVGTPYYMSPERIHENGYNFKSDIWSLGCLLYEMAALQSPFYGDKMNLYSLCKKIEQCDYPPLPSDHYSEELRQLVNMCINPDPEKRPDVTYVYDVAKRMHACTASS", "settings": "at 0.1 µM"}, "[9]": {"target": "Serine/threonine-protein kinase Nek7 (Homo sapiens) (UniProt Q8TDX7)", "settings": "at 1 µM"}, "[10]": {"target": "T4, Serine/threonine-protein kinase Nek9 (Homo sapiens) (UniProt Q8TD19)", "T4 sequence (whole entry)": "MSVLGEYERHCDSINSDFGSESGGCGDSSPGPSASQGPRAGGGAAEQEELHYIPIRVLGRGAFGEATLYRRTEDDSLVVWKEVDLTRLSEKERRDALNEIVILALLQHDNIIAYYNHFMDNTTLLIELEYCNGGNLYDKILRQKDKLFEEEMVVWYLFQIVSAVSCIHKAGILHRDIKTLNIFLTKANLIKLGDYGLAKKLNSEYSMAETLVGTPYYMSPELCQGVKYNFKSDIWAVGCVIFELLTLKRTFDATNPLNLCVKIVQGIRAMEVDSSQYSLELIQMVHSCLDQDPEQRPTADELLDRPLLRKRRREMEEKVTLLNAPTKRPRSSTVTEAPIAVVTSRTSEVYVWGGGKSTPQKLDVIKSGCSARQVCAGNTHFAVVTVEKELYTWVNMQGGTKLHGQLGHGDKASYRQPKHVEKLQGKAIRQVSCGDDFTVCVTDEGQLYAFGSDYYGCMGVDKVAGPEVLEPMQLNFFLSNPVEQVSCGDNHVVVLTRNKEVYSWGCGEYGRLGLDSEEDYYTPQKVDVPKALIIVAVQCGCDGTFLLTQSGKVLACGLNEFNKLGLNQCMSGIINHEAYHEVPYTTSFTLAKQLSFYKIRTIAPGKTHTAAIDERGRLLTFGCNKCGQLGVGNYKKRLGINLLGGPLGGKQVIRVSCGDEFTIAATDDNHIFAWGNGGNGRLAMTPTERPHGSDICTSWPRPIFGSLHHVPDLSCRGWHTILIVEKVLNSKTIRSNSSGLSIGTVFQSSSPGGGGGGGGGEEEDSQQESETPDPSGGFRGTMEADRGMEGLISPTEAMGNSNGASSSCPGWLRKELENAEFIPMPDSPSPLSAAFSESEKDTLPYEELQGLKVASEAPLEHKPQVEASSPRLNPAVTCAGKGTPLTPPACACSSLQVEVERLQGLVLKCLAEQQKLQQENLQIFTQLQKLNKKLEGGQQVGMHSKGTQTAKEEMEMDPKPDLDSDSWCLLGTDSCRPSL", "settings": "at 0.1 µM"}},
  "data": [
    {"smiles": "COc1cc(N2CCN(C(C)C)CC2)ccc1Nc1nc(Nc2ccc(F)cc2C(=O)NC[C@@H](O)CO)c2cc[nH]c2n1", "values": [
      {"measurement": "inhibition", "setting": "[1]", "result": 10.3, "unit": "%"},
      {"measurement": "inhibition", "setting": "[2]", "result": 2.75, "unit": "%"},
      {"measurement": "inhibition", "setting": "[3]", "result": 4.63, "unit": "%"},
      {"measurement": "inhibition", "setting": "[4]", "result": 5.32, "unit": "%"},
      {"measurement": "inhibition", "setting": "[5]", "result": 5.19, "unit": "%"},
      {"measurement": "inhibition", "setting": "[6]", "result": 1.82, "unit": "%"},
      {"measurement": "inhibition", "setting": "[7]", "result": 3.84, "unit": "%"},
      {"measurement": "inhibition", "setting": "[8]", "result": 5.49, "unit": "%"},
      {"measurement": "inhibition", "setting": "[9]", "result": 3.45, "unit": "%"},
      {"measurement": "inhibition", "setting": "[10]", "result": 2.99, "unit": "%"}
    ]}
  ]
}
